Results: publication PMC9838217, “Structure of SALL4 zinc finger domain reveals link between AT-rich DNA binding and Okihiro syndrome”

Each sequence was assayed against T1, SALL4 ZFC4 R900W (HT-SELEX) (Mus musculus, UniProt Q8BX22 870-940, R900W) (assay: HT-SELEX; high values mean tight binding). Conditions: protein: recombinant; vector His6-GST; dsDNA, one strand shown.
T1 sequence: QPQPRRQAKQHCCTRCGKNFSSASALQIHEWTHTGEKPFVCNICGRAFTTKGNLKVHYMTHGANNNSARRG
Summary of the method: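 For each canonical k-mer, binding signal is the read fraction as fold change versus the initial random library. Data came from up to 6 triplicate cycles in which purified recombinant mouse SALL4 zinc finger cluster 4 (residues 870–940, 1 µg) was incubated 10 min at room temperature with library DNA (1.5 µg first cycle, 200 ng later) in 100 µl of 10 mM Tris–HCl pH 7.5, 50 mM NaCl, poly(dI-dC), DTT, followed by Ni2+ bead capture, PCR amplification, MiSeq sequencing and a 6-mer scan.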
Sequence CGTGAG has a binding signal of 0.501 ± 0.006 fold-change vs cycle 0.
Work on ACTCCC yielded a binding signal of 0.612 ± 0.0294 fold-change vs cycle 0.
For CTACAA, the binding signal was 1.29 ± 0.0465 fold-change vs cycle 0.
For CATAAG, the binding signal was 1.59 ± 0.055 fold-change vs cycle 0.
ATCATC gave a binding signal of 1.56 ± 0.0669 fold-change vs cycle 0.
Sequence GCTGTA has a binding signal of 0.653 ± 0.0229 fold-change vs cycle 0.
In the case of CCTCTC, the binding signal is reported as 0.586 ± 0.028 fold-change vs cycle 0.
With GTTATA the binding signal was 2.05 ± 0.15 fold-change vs cycle 0.
For CAGCTG, the binding signal was 0.397 ± 0.0183 fold-change vs cycle 0.
Sequence GTCTCA has a binding signal of 0.879 ± 0.00912 fold-change vs cycle 0.
CGAGGA was tested, and the binding signal was 0.5 ± 0.0275 fold-change vs cycle 0.
Sequence AGCCTC has a binding signal of 0.401 ± 0.0165 fold-change vs cycle 0.
AAGGAG was tested, and the binding signal was 1.14 ± 0.0427 fold-change vs cycle 0.
CGTCAA showed a binding signal of 0.667 ± 0.0148 fold-change vs cycle 0.
For AGCGAA, the binding signal was 0.566 ± 0.0332 fold-change vs cycle 0.
ATTCCA showed a binding signal of 1.44 ± 0.0779 fold-change vs cycle 0.
CATTCG showed a binding signal of 0.769 ± 0.0521 fold-change vs cycle 0.
For AATTGC, the binding signal was 0.962 ± 0.0218 fold-change vs cycle 0.
ATTCTG showed a binding signal of 1.35 ± 0.0356 fold-change vs cycle 0.
CAGATG was tested, and the binding signal was 0.922 ± 0.0206 fold-change vs cycle 0.
With ACATCT the binding signal was 1.46 ± 0.0394 fold-change vs cycle 0.
AGGAGA showed a binding signal of 1.09 ± 0.059 fold-change vs cycle 0.
With AGTGAG the binding signal was 1.03 ± 0.0394 fold-change vs cycle 0.
With CTGTTC the binding signal was 0.893 ± 0.0123 fold-change vs cycle 0.
GTTCGA gave a binding signal of 0.724 ± 0.0149 fold-change vs cycle 0.
ATCTGG gave a binding signal of 0.839 ± 0.0522 fold-change vs cycle 0.
CTTAAA gave a binding signal of 1.87 ± 0.112 fold-change vs cycle 0.
In the case of CTTTGA, the binding signal is reported as 1.36 ± 0.0716 fold-change vs cycle 0.
Work on GCGTAA yielded a binding signal of 0.556 ± 0.0061 fold-change vs cycle 0.
CGAAGA was tested, and the binding signal was 0.802 ± 0.0443 fold-change vs cycle 0.
CTAAAG showed a binding signal of 1.43 ± 0.0823 fold-change vs cycle 0.
Sequence ATCAAT has a binding signal of 2.07 ± 0.0713 fold-change vs cycle 0.
CAACAC showed a binding signal of 0.8 ± 0.0226 fold-change vs cycle 0.
Work on ACCACG yielded a binding signal of 0.428 ± 0.0163 fold-change vs cycle 0.
CCAACA was tested, and the binding signal was 0.739 ± 0.0191 fold-change vs cycle 0.
Sequence CTCTAA has a binding signal of 1.39 ± 0.103 fold-change vs cycle 0.
CTCCCC gave a binding signal of 0.36 ± 0.0359 fold-change vs cycle 0.
ATTGAA was tested, and the binding signal was 2.06 ± 0.169 fold-change vs cycle 0.
With AAAGTG the binding signal was 1.23 ± 0.0192 fold-change vs cycle 0.
Work on AGGGTG yielded a binding signal of 0.567 ± 0.0247 fold-change vs cycle 0.
